{"source": "PubChem BioAssay", "note": "The source made the active and inactive calls. No rule for the calls is given here.", "data": [{"biological_target": "Pantothenate synthetase (Mycobacterium tuberculosis (strain ATCC 25618 / H37Rv)) (UniProt P9WIL5)", "sequence (P9WIL5 whole entry, looked up)": "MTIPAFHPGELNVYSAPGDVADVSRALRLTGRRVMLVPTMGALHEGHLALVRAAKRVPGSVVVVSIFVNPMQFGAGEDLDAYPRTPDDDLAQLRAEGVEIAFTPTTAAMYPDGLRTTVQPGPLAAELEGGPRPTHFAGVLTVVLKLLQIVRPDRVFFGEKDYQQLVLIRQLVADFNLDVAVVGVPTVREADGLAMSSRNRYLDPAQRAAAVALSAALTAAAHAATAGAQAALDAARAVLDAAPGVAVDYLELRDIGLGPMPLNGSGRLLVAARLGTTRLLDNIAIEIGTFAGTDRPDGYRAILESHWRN", "test": "Recombinant Mtb pantothenate synthetase (PanC) inhibitors, coupled enzyme, confirmatory (AID 375);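 also: 0% = full reaction with vehicle and 100% = no enzyme background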", "conditions": "coupled enzyme assay; at 10 µM, stronger effect = higher value", "values": [{"compound": "COc1ccc(C2(C(=O)N3CCCC3)CCOCC2)cc1OC", "inhibition": "6% (inactive)"}, {"compound": "Cc1ccc2c(c1)C1CCCC3C1N2CC(=O)N3Cc1ccccc1", "note": "(stereo not given)", "inhibition": "0% (inactive)"}, {"compound": "CCOC(=O)c1cc(C)sc1N1C(=O)C2C3C=CC(C3)C2C1=O", "note": "(stereo not given)", "inhibition": "0% (inactive)"}, {"compound": "Cc1c(=O)n(OCc2ccccn2)c2ccccc2[n+]1[O-]", "inhibition": "0% (inactive)"}, {"compound": "O=C(NCc1ccccc1)c1cc(-c2ccco2)on1", "inhibition": "0% (inactive)"}, {"compound": "Cc1cc(C)c(Cn2c(=O)n(CCCC(=O)NCc3ccco3)c(=O)c3ccccc32)c(C)c1", "inhibition": "7% (inactive)"}, {"compound": "C=CCN(C(=O)CNC(=O)c1ccco1)C(C(=O)NC1CCCCC1)c1ccccc1F", "note": "(stereo not given)", "inhibition": "0% (inactive)"}, {"compound": "O=C(O)CCCCCNc1nc(=S)[nH]c2ccccc12", "inhibition": "0% (inactive)"}, {"compound": "CCn1c(=O)cc(SCC(=O)NCC2CCCO2)c2ccccc21", "note": "(stereo not given)", "inhibition": "6% (inactive)"}, {"compound": "Cc1ccc(NC(=O)C2CCCNC2=O)nc1", "note": "(stereo not given)", "inhibition": "0% (inactive)"}, {"compound": "COc1ccc(-n2c(SCC(N)=O)nc3sc4c(c3c2=O)CCN(C)C4)cc1", "inhibition": "0% (inactive)"}, {"compound": "Cc1[nH]nc2c1C(=O)CC(C)(C)C2", "inhibition": "0% (inactive)"}, {"compound": "Cn1c(-c2ccccc2)c(CCO)c2ccccc21", "inhibition": "9% (inactive)"}, {"compound": "Cc1cccc(NC(=O)c2oc3c(c2C)C(=O)CC(C)(C)C3)n1", "inhibition": "9% (inactive)"}, {"compound": "Clc1ss/c(=N\\c2ccccn2)c1Cl", "inhibition": "0% (inactive)"}, {"compound": "Cc1c(C2Nc3ccccc3NC3=C2C(=O)CC(C)(C)C3)cnn1C", "note": "(stereo not given)", "inhibition": "2% (inactive)"}, {"compound": "COCCn1c(SCC(=O)N2CCc3ccccc32)nc2c(c1=O)SC(C)C2", "note": "(stereo not given)", "inhibition": "1% (inactive)"}, {"compound": "CC(=O)c1ccc(NC(=O)CSc2nnc(-c3ccoc3C)n2Cc2ccccc2)cc1", "inhibition": "0% (inactive)"}, {"compound": "O=C(NC1CCCCCC1)c1cc(S(=O)(=O)N2CCC3(CC2)OCCO3)ccc1F", "inhibition": "5% (inactive)"}, {"compound": "CCOC(=O)c1[nH]c(C)c(C(=O)N2CCN(C(=O)c3ccco3)CC2)c1C", "inhibition": "0% (inactive)"}, {"compound": "COc1ccc(-c2nnnn2C)cc1S(=O)(=O)NCc1ccccc1", "inhibition": "1% (inactive)"}, {"compound": "c1ccc(-c2nnc(CSc3nncs3)o2)cc1", "inhibition": "0% (inactive)"}, {"compound": "CN/C(=C/[N+](=O)[O-])NCCSCc1ccc(CN(C)C)o1", "inhibition": "4% (inactive)"}, {"compound": "CCOC(=O)C1CCN(c2c(NCCCN(CC)c3ccccc3)c(=O)c2=O)CC1", "inhibition": "0% (inactive)"}, {"compound": "COc1ccc(N2CCN(c3oc(COc4ccccc4Cl)nc3C#N)CC2)cc1", "inhibition": "0% (inactive)"}, {"compound": "CC(C)c1nccn1S(=O)(=O)c1cc(Cl)ccc1Cl", "inhibition": "0% (inactive)"}, {"compound": "CCC(CCC(=O)Nc1cccc(C(=O)O)c1)C(=O)O", "note": "(stereo not given)", "inhibition": "2% (inactive)"}, {"compound": "Nc1c(S(=O)(=O)c2cccs2)c2nc3ccccc3nc2n1CC1CCCO1", "note": "(stereo not given)", "inhibition": "0% (inactive)"}, {"compound": "Cn1c(=O)c2c3c(sc2n2c(SCC(=O)c4ccc(Cl)cc4)nnc12)COC(C)(C)C3", "inhibition": "0% (inactive)"}, {"compound": "COc1ccc(CC(=O)NCc2ccccc2)cc1S(=O)(=O)N1CCOCC1", "inhibition": "0% (inactive)"}, {"compound": "Cn1c(SCc2c(F)cccc2Cl)nnc1-c1cccs1", "inhibition": "0% (inactive)"}, {"compound": "CCOC(=O)c1[nH]c2ccccc2c1NC(=O)CCN1CCN(C(=O)OCC)CC1", "inhibition": "0% (inactive)"}, {"compound": "Cc1cc(Cn2ccnc2)c(C)cc1Cn1ccnc1", "inhibition": "1% (inactive)"}, {"compound": "COc1ccc(N2C(=O)CCC(C(=O)N3CCCCC3)C2c2ccc(OC)c(OC)c2)cc1", "note": "(stereo not given)", "inhibition": "6% (inactive)"}, {"compound": "O=C(C1CC1)N1CCC(c2nc(-c3ccc(S(=O)(=O)NCC4CCCO4)cc3)no2)CC1", "note": "(stereo not given)", "inhibition": "0% (inactive)"}, {"compound": "CCC(=O)N(CCCN(C)C)c1nc(-c2cc(OC)ccc2OC)cs1", "inhibition": "6% (inactive)"}, {"compound": "C/C(N)=C(/C#N)C(=O)COC(=O)c1cc(C)n(-c2ccc(F)cc2)c1C", "inhibition": "2% (inactive)"}, {"compound": "CCOP(=O)(c1ccc(N(C)C)cc1)C(O)c1c(Cl)cccc1Cl", "note": "(stereo not given)", "inhibition": "0% (inactive)"}, {"compound": "O=C(Cn1ncc2c1-c1ccccc1OC2)N1CCN(c2ccccn2)CC1", "inhibition": "0% (inactive)"}, {"compound": "Clc1ccc2nc(N3CCCCC3)[nH]c2c1", "inhibition": "3% (inactive)"}]}]}
